Screening data (PubChem)
The list is not random: actives were taken first. Their share in the collection is about 4.1%.
DAX1 inh-1 – NR0B1 (DAX1) inhibition; inhibition, % at 6.75 µM; HEK293 Gal4-DAX1 luciferase reporter, luminescence; P51843; hit rate 0.99% among 340,000; AID 504766;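 active = inhibition above the mean over all tested compounds plus 3 SD, cut at about 4.2% in these data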;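 note: inhibition shows as a rise in luminescence from relieved DAX1 repression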
Target sequence (P51843 207-470 limits assumed): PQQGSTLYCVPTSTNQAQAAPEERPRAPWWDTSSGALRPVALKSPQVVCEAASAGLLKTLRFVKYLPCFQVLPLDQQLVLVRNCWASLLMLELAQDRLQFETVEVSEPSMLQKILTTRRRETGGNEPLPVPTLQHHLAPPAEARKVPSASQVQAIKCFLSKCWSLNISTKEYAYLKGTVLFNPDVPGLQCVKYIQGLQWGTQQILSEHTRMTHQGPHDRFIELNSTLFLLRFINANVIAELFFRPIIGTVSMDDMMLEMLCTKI
hcDAF-12 act – H. contortus DAF-12 activation, primary screen. hit rate 1.4% among 370,000. HEK293 hcDAF-12 lit1-tk-luc reporter, luminescence; 0% DMSO, 100% Δ7-dafachronic acid. activation, % at 6.8 µM;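 active = activation above the mean of all tested compounds plus 3 SD, cut at about 5.5% in these data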
hgDAF12 agonist – hgDAF-12 agonism, primary luciferase screen. hit rate 1.8% among 370,000. AID 687014. activation, % at 6.8 µM. HEK293 GAL4-hgDAF12 UAS-luciferase reporter, agonist luminescence; normalized to butyrate control;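 active = activation above a cutoff set at the mean of all screened compounds plus 3 SD, cut at about 10% in these data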
DAX1 inh-2 – DAX1 (NR0B1) inhibition, primary screen | inhibition, % at 6.8 µM | AID 652010 | hit rate 1.1% among 370,000 | HEK293T StAR-luciferase reporter, SF-1/DAX-1 repression relief;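 active = inhibition above the mean over all tested compounds plus 3 SD, cut at about 3.6% in these data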;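 note: higher inhibition means more luminescence from relief of DAX-1 repression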
ssDAF12 agonist – activators of S. stercoralis DAF-12 nuclear receptor; HEK293 ssDAF-12/GRIP1 lit1-tk-luc reporter, luminescence; % of 3 µM dafachronic acid response; activation, % at 6.8 µM; hit rate 1% among 370,000; AID 652126;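 active = activation above the mean over all tested compounds plus 3 SD, cut at about 0.9% in these data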
A number is an active result; 0 = inactive; - = no result given; ! = not active in a repeat.

SMILES	DAX1 inh-1	hcDAF-12 act	hgDAF12 agonist	DAX1 inh-2	ssDAF12 agonist
Cc1cc(C)nc(N2CCC(C(=O)N(C)CCc3ccccn3)CC2)n1	-	0	0	0	0
CN1CCCCC(NC(=O)CSc2ccccc2)C1=O (centres undefined)	-	0	0	0	0
Cc1cccc(N2CCN(CC(O)COc3ccc(Cl)cc3)CC2)c1 (centres undefined)	0	0	0	0	0
O=C1CC(=O)C(n2cncn2)C(c2ccc(Cl)cc2)C1 (centres undefined)	5.8	0	0	0	0
CCN1CCN(c2cc3c(nn2)Oc2ccccc2N3C)CC1	0	0	12.1	0	0
O=C(Nc1ccc(Cl)cc1)c1ccc2ncsc2c1	0	0	0	0	0
CCOC(=O)c1sc(NC(=O)CN2CCN(c3ccc(OC)cc3)CC2)nc1C	0	0	0	0	1.8
NC(=O)C1CCN(CC(O)COc2ccc(-c3ccccc3)cc2)CC1 (centres undefined)	5.6	0	0	0	0
CCN(CC)c1ccc(NC(=O)c2ccco2)cc1	0	0	13	4.1	0
C[C@@H]1ON(C)[C@H]2C[C@H]3c4[nH]c5c(-c6ccc7c(c6)OCO7)cccc5c4CCN3C(=O)[C@@H]12	-	0	0	0	0
CCN(CC)CCn1c(NC(=O)c2ccc(Cl)cc2)nc2ccccc21	0	5.7	0	0	1.0
O=C(CCS(=O)(=O)Cc1ccccc1)Nc1ncc([N+](=O)[O-])s1	0	0	0	4.0	0
Cc1ccc(NC(=O)Cc2c[nH]c3ccccc23)cc1S(=O)(=O)N1CCCCCC1	0	6.2	0	0	0
CN1CCC(Oc2ccc(Sc3ccccc3)cc2)CC1	0	0	11	0	0
COc1ccc(S[C@]2(C(=O)N3CCN(C(C)=O)CC3)CC(=O)N(C(=O)/C=C/c3ccccc3)[C@@H]2c2ccc(OC)cc2)cc1	-	0	0	0	0
CCCCNC(=O)C[C@H]1C[C@@]2(C(=O)OC)C(=C[C@H](C3CCCC3)O[C@@H]2C)N(CCC2=CCCCC2)C1=O	-	0	0	0	0
O=C(Nc1cccc([N+](=O)[O-])c1)C(=O)N1CCCCC1	0	0	13	0	0
COC(=O)CNC(=O)c1cc(OC)cc(OC)c1	0	0	0	3.8	0
Cc1ccc(N2CCN(/N=C\c3cccnc3)CC2)cc1	-	0	0	0	0
C=CCOC(=O)/C(=C/c1cccc2ccccc12)NC(=O)c1ccccc1	4.3	0	0	0	0
CCC(=O)N1CCc2cc(Br)c(S(=O)(=O)NCCCN(C)Cc3ccccc3)cc21	-	0	0	0	0
COc1ccccc1CNC(=O)c1cc(-c2ccncc2)nc2c(Cl)cccc12	0	6.0	0	0	0
CCOC(=O)C1=C(C)C(c2ccccc2O)NC(=O)N1 (centres undefined)	6.0	0	0	0	0
NC(=O)/C(=C/c1ccc2c(c1)OCO2)NC(=O)c1ccco1	0	0	0	0	0
O=C(Nc1ccccc1)Nc1c(-c2ccc(F)cc2)nc2ncccn12	-	0	0	0	0
SMILES	DAX1 inh-1	hcDAF-12 act	hgDAF12 agonist	DAX1 inh-2	ssDAF12 agonist
COC(=O)c1cc(-c2ccccc2OC)c(=O)n2c1CCC2	-	0	0	0	0
O=C(CN(CCc1ccccc1)S(=O)(=O)c1ccccc1)N1CCOCC1	-	0	0	0	0
Cc1cc(C(=O)C(=O)N(C)C)c(C)n1-c1ccc(Cl)c(Cl)c1	0	0	0	0	0
CCc1cccc(C)c1NC(=O)CN1C(=O)c2ccccc2S1(=O)=O	0	0	0	0	0
COc1ccc(-n2c(Cc3cccs3)nnc2SCC(=O)Nc2ccc(OCc3ccccc3)cc2)cc1	-	0	0	0	0
O=C(Nc1ccccn1)C12CC3CC(CC(C3)C1)C2	0	0	0	0	0
COc1ccc(S(=O)(=O)N2CCN(CC(=O)c3c(N)n(C)c(=O)n(C)c3=O)CC2)cc1OC	5.2	0	0	0	0
Nc1nc2ccccc2n1C(=O)c1ccc(F)cc1	0	0	0	3.9	0
COC(=O)[C@]1(C)CN(C(=O)OC(C)(C)C)C2=C1C(=O)C[C@](C)(C(=O)OC(C)(C)C)C2	-	0	0	0	0
CCOC(=O)[C@@]12CCCC3=C1N(CCC3)C(=O)[C@H]2CC(=O)N1CCN(C(=O)C2CC2)CC1	-	0	0	0	0
C/C(=N/NC(=O)c1ccc(Br)o1)C(C)C	0	0	11	0	0
CS(=O)(=O)c1ccc2nc(NC(=O)c3ccc(S(=O)(=O)NCC4CCCO4)cc3)sc2c1 (centres undefined)	5.4	0	0	0	0
CSc1nc(/C=C2\C=Nc3ccccc32)c(O)n1C	0	6.4	0	0	0.9
CCOC(=O)N(C)C[C@H]1OCc2cn(nn2)CCCC(=O)N([C@@H](C)CO)C[C@@H]1C	-	0	0	0	0
Nc1nc(-c2ccc(Oc3ccccc3)cc2)cs1	0	0	0	0	0
O=C(NC1CCCCN(Cc2ccc(Cl)cc2)C1=O)c1cc(-c2ccccc2)no1 (centres undefined)	-	0	0	0	0
O=C(NC(=S)Nc1ccc(Cl)cn1)c1cccs1	5.5	0	0	0	1.1
COc1ccc(C(=O)n2cnc3ccccc32)cc1Br	0	0	0	0	0
Cc1ccc(OCC(=O)N2CCc3ccccc32)c([N+](=O)[O-])n1	0	0	11	0	0
Cc1ccc(Cc2cnc(N3C(=N)SC(c4ccccc4)C3=O)s2)cc1 (centres undefined)	0	0	0	0	0
COCCCn1c(SCC(=O)Nc2ccc(C(C)=O)cc2)nc2ccccc2c1=O	0	0	11	0	0
N#Cc1ccc(-c2nc3c4ccccc4ccn3c2Cc2ccccc2C(F)(F)F)cc1	-	0	0	0	0
CC(=O)c1cccc(NC(=O)c2ccc(OC3CSC3)cc2)c1	0	0	0	0	0
CC1=CC(=O)C(C(C)C)=C/C1=N\OC(=O)c1cccc2nc(C)oc12	0	5.7	0	0	0
CCOC(=O)N/N=C/c1c(C)nn(-c2ccccc2Cl)c1Cl	0	0	11.1	0	0
SMILES	DAX1 inh-1	hcDAF-12 act	hgDAF12 agonist	DAX1 inh-2	ssDAF12 agonist
COc1cccc2c(=O)c3ccccc3oc12	4.5	0	0	0	0
Cc1cccc(NC(=S)NNC(=O)c2csc3c2CCCC3)c1	0	0	11	0	0
N#CCC[C@H]1CC[C@]2(CCCN(Cc3ccccc3)C2)O1	-	0	0	0	0
O=C(NCCC(=O)N1CCc2ccccc21)c1ccco1	0	5.8	0	0	0
Cc1ccnc(NC(=O)Cn2cc([N+](=O)[O-])cn2)c1	0	0	11.2	0	0
c1ccc(-c2ccc(OCCCNC3CCCC3)cc2)cc1	-	0	0	0	0
